From PubChem BioAssay
A selection follows.
aSyn 5UTR act – Activators via SNCA 5'UTR binding, MLPCN. alpha-synuclein 5'UTR reporter, activators screen. activity score, % (tested at 7.5 µM), hits read low. actives 7.1% (n = 300,000); in the data active means activity score below about -60%
Active calls of the source: *.

SMILES	aSyn 5UTR act
Cn1ccnc1SCC(=O)c1c[nH]c2ccccc12	-160*
Cc1cccc(-n2ncc3c(NCc4cccnc4)ncnc32)c1	-142*
CCCCn1c(-c2ccccc2)cnc1SCC(=O)NCCc1ccc(OC)c(OC)c1	-136*
O=C(Oc1ccccc1/C=C\C(=O)c1cc2ccccc2o1)c1cccc(F)c1	-234*
CC(C)(C)c1ccc(/C=C2\SC(=O)N(CCNC(=O)c3cccc(S(=O)(=O)N4CCOCC4)c3)C2=O)cc1	-89*
COc1cc(NC(=O)c2cccs2)cc(OC)c1	-90*
Cc1cc(NC(=O)c2ccc3c(c2)OCCO3)no1	62
Cc1cc(C(=O)Nc2sc3c(c2C#N)CCC(C)C3)cs1 (stereo not given)	-103*
CC1CN(S(=O)(=O)c2cc(C(=O)NCCC3=CCCCC3)ccc2Cl)CC(C)O1 (stereo not given)	-85*
COCC(C)NC(=O)c1cc(-c2cccc(OC)c2)on1 (stereo not given)	-133*
N=c1oc2ccccc2cc1-c1nc2ccccc2c(=O)[nH]1	-165*
C/C(=N\NC(=O)c1sccc1C)c1cccnc1	-200*
Brc1cccc2sc(N3CCCC3)nc12	-75*
CCC(=O)Oc1ccc(NC(=O)CSCc2ccccc2)cc1	-106*
C#CCn1c(=NC(=O)c2cccs2)sc2cccc(OC)c21	-97*
O=C(Nc1ccc2nc3n(c(=O)c2c1)CCCC3)c1ccccc1F	-67*
COc1ccc(-c2cc(-c3ccccc3)n[nH]2)c(O)c1	-217*
CNC(C)C#Cc1ccc2oc3cc(C)c(C)cc3c(=O)c2c1 (stereo not given)	-196*
CCc1ccc2nc(NC(=O)c3ccc(N4C(=O)CCC4=O)cc3)sc2c1	-73*
N/C(=N\c1nc2ccccc2o1)NC(=O)c1ccccc1F	-198*
COc1ccc(Cc2nc(-c3cccs3)no2)cc1	-115*
Cc1ccc2nc(-c3ccc(NS(=O)(=O)c4ccccc4)cc3)sc2c1	-85*
Cc1ccc2nc(NC(=O)c3ccco3)sc2c1	85
CCCCc1ccc(NC(=O)Nc2cccnc2)cc1	-102*
COc1ccnc(CSC(N)=Nc2cccc(C(F)(F)F)c2)c1	-81*
SMILES	aSyn 5UTR act
CC(C)Cn1c(=O)c(C(=O)Nc2ccncc2)c(O)c2ccccc21	66
Nc1ccc(C(=O)N/N=C/c2cn(Cc3ccc(F)cc3)c3ccccc23)cc1	64
Cc1cccc(NC(=O)NC(=O)c2ccccc2)n1	-139*
CCc1ccc2oc(-c3cccc(NC(=O)c4cccnc4)c3)nc2c1	-167*
Cc1nc2oc3ccc(F)cc3c(=O)c2cc1C(=O)O	-75*
O=C(Nc1ncccc1Cl)c1cc2ccccc2o1	-74*
O=C(Nc1ccc(F)cc1)Nc1cc(OCC(F)(F)F)cc(OCC(F)(F)F)c1	86
COc1ccc(/C=N/NC(=O)c2ccoc2C)cc1CN1CCN(c2ccc(F)cc2)CC1	-79*
CCN1CCCC(OC(=O)c2cc(-c3ccc(C)cc3)nc3ccccc23)C1 (stereo not given)	-94*
O=C(Nc1ccc(Cl)cc1)c1ccc2ncsc2c1	-227*
Cc1snc2sc(C(=O)c3ccc(Br)cc3)c(N)c12	-101*
Cc1ccsc1/C=N/Nc1ncc(Cl)cc1Cl	-71*
CCCCCCOC(=O)c1ccc(N)cc1	-114*
COc1cccc(CNC(=O)c2nnn(CC(=O)Nc3ccc(Br)cc3)c2N)c1	86
CC1CCN(C(=O)COC(=O)c2n[nH]c3ccccc23)CC1	-144*
CCc1nnc(NC(=O)Nc2ccc(Cl)cc2)s1	-66*
COc1ccc(C(=O)/C=C/c2ccccc2)c(OC)c1	-277*
CN1CCN(/C=N/c2sc3c(c2C#N)CCCCC3)CC1	-147*
CCOC(=O)C1=C(CSc2nc(-c3ccccc3)ccc2C#N)OC(N)=C(C#N)C1c1cccnc1 (stereo not given)	-84*
Cc1ccsc1/C=C1\CCc2ccccc2C1=O	-165*
O=C(Nc1ccc(-c2nc3ccccc3o2)cc1)c1ccc2c(c1)OCO2	-66*
O=C(c1ccccc1-c1nc(-c2ccc(Cl)cc2)no1)N1CCCC1	-251*
O=C(Nc1ccc2ccccc2c1)c1cccc([N+](=O)[O-])c1	-113*
COc1ccc(NCc2nnc(SCC(=O)c3ccc(OC)cc3)n2C)cc1	-127*
C/C(=N/NC(=O)c1ccc(C)s1)c1cccc(NC(=O)COc2ccc(Cl)cc2Cl)c1	-126*
SMILES	aSyn 5UTR act
O=C(N/N=C/c1ccc2cccnc2c1)c1nc2ccccc2c(=O)[nH]1	-83*
Cc1sc2ncnc(SCC(=O)c3cccs3)c2c1C	-73*
CCCC(=O)Nc1sc(C(=O)Nc2cccc(N)c2)c(C)c1C(=O)OC	-84*
Cc1cccc(-n2ncc3c(NCc4cccs4)ncnc32)c1	-112*
C#CCNC(=O)/C=C/c1ccc(OC)cc1	-75*
Cc1ccc(O)c(NC(=O)CSc2ccc(Cl)cc2)c1	-177*
Cc1ccc(C)c(Nc2c([N+](=O)[O-])cc(C(=O)N3CC(=O)Nc4ccccc43)cc2[N+](=O)[O-])c1	78
Cc1ccc(OCC(=O)Nc2ccc3c(c2)OCO3)c([N+](=O)[O-])n1	-111*
CC1CCC(NC(=O)Cn2ncc3ccccc32)CC1 (stereo not given)	-113*
CN1CCN(C(=S)c2ccc(-c3cccc(Cl)c3Cl)o2)CC1	-113*
CCCOc1ccc(-c2csc3nc[nH]c(=O)c23)cc1	-159*
Cc1cccc(Nc2nnc(SCC(=O)Nc3cccc(S(=O)(=O)N4CCCCC4)c3)s2)c1	-152*
CC1=C(C)/C(=N\OS(=O)(=O)c2ccccc2)C=CC1=O	-80*
CC(C)Cc1nnc(NC(=O)c2cc3c(s2)CCC3)s1	-207*
Cc1ccccc1-c1nc(Cc2ccccc2)no1	-129*
Clc1ccc(-c2csc(N3CCCCCC3)n2)cc1	-85*
N#Cc1c(N)nc2c(c1N)CC(COc1ccccc1)O2 (stereo not given)	-130*
Cc1cc(=O)[nH]c(N=N/C(=N/Nc2ccccc2C)c2ccccc2)n1	82
O=C(Nc1ccccn1)Nc1ccccc1Cl	-131*
CCOc1ccc(C(=O)Nc2cccc([N+](=O)[O-])c2)cc1Br	-138*
Nc1ccc2nc(N3CCOCC3)sc2c1	-69*
CC(C)(C)OC(=O)N/N=C\c1ccc(OC(=O)c2ccco2)cc1	-84*
CCc1cc2c(=O)n(-c3ccccc3)cnc2s1	-96*
O=C(NC1CCCC1)c1cc(-c2ccc(Cl)cc2)on1	-234*
COc1ccc(NC(=O)/C(C#N)=C/c2ccc(Br)o2)cc1	-66*
SMILES	aSyn 5UTR act
Cc1ccc(S(=O)(=O)CCC(=O)N(CCN2CCOCC2)c2nc3ccccc3s2)cc1	-75*
N#CC1=C2SC=C(c3ccc(Br)cc3)N2CCCC1=O	-257*
O=C(Nc1nc2c(F)cccc2s1)c1ccco1	-121*
Cc1cccnc1Nc1nc(-c2ccc(O)cc2O)cs1	-188*
O=C(NC1CCCCC1)C(=S)NCCc1ccccc1	-62*
CC(C)CCNC(=O)c1ccc(-c2ccccc2)cc1	-107*
Cc1ccc(-c2cn3cccnc3n2)cc1	-119*
Cc1ccc(-n2ncc3c(SCc4ccccc4)ncnc32)cc1	-180*
COc1ccc(-c2csc(-c3ccc(O)cc3)n2)cc1	-215*
CC(=O)Nc1nnc(-c2ccc3c(c2)CCCC3)o1	-67*
CCC1=[N+](CC(=O)c2ccc(C)cc2)CCn2cccc21	-123*
